# Source: the OligoGym collection
# Molecular target: DMKN
# Test: pooled miR-30 sensor sort-seq; sequence = guide strand
# Conditions: shRNA
# Further: reference of the scale not given here.
row,Sequence,sensor-assay potency score (higher = more potent)
1,TCGAATGACATCTTCTGCCTGT,0.442
2,TTGGATTTAAAATTCTTCCAGA,0.603
3,TTCTGTTTGAAATCCTCCCAGA,-0.45
4,TTCCTCTCCGCTCTGCAGGGGG,-0.64
5,TTGTTGTCACCATTGCTGCCAC,-0.584
6,TTGTTGTTGTCACCATTGCTGC,-0.932
7,TGCCTGTCTGCCAATCTCGTGC,-0.915
8,TTTGCAGGGGTCTTGACTGAGT,-1.13

# Molecular target: DMRT3
# Test: as above
# Conditions: shRNA
row,Sequence,sensor-assay potency score (higher = more potent)
1,TTTGTCACTGAAGACCTCTGTA,0.155
2,TTTGACACAAATGGACACCCAT,0.206
3,TTGCAACAGAACCACTTCCTTT,-0.544
4,TTTTTTAACACTTCAAGCGGCG,-0.226
5,TTGACACAAATGGACACCCATC,-1.32
6,TTGTCTCTGAAAACTGTCCAAG,-0.806
7,TTACTCTTTGCCACATCTGGGG,-0.22
8,TACATTGACATTACACATGTTT,-0.269
9,TACATTAACCTGACAAAGCTTA,0.0811
10,TACTCTTTGCCACATCTGGGGA,-0.96
11,TAGACTCTCAGGTTCTGCGGAA,-0.423
